Source: PubChem
DT40 TDP1 CPT – qHTS for Inhibitors of human tyrosyl-DNA phosphodiesterase 1 (TDP1): qHTS in cells in presence of CPT; chicken DT40 Tdp1-/-;hTDP1 cells + 20 nM CPT, ATP luminescence, 48 h; Potency, µM (series often up to 46.2 µM), usual class: inhibitors; hit rate 12% among 420,000; AID 686979, 2013; also: nearly all actives have a fitted effect of over 55% in size
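Chicken DT40 Tdp1-/- cells stably complemented with human TDP1 were seeded at 400 cells/well in medium containing 20 nM camptothecin, exposed to pin-transferred compounds, and grown at 37 °C for at least 48 hr. Viability was read as ATP luminescence.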
ATXN2 expr inh – Primary qHTS for Inhibitors of ATXN expression. hit rate 0.72% among 360,000. AID 1745845, 2022. HEK-293 ATXN2-luciferase reporter, luminescence, 24 h. Potency, µM (series often up to 57 µM), hits mostly inhibitors; also: nearly all actives have a fitted effect of over 55% in size
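qHTS (up to 57 uM final) was run with 24 h compound exposure of reporter cells at 37 °C. Each well was multiplexed: SteadyGlo luminescence measured ATXN2-luciferase expression after a fluorogenic Gly-Phe-AFC viability readout (25 uM final).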
HepG2 tox – qHTS for Inhibitors of TGF-b: Cytotox Counterscreen. HepG2 CAGA-GFP viability, ATP luminescence, 18 h. hit rate 0.76% among 410,000. Potency, µM (doses to about 46.1 µM), hits mostly cytotoxic
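CellTiter-Glo luminescence gave cytotoxicity after 18 hours at 37 degrees C. The cells were HepG2 CAGA-GFP in 1% FBS DMEM, stimulated with 500 pg/mL TGF-beta after compound addition. %Activity was normalised to no-cell wells (complete cell-killing) and DMSO (no toxicity), and curves were fitted and classified.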
TGFb SMAD3 inh – qHTS for Inhibitors of TGF-b. AID 588855, 2011. hit rate 1.2% among 410,000. HepG2 CAGA-GFP TGF-b/SMAD3 reporter, GFP fluorescence, 18 h; TGF-beta stimulated, 500 pg/mL final. Potency, µM (top dose mostly 46.1 µM), usual class: inhibitors; also: nearly all actives have a fitted effect of over 65% in size
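Inhibition was scored as loss of TGF-beta-induced (500 pg/mL final, 18 hours, 37 degrees C) GFP in HEPG2 cells carrying a CAGA-GFP reporter, in DMEM with 1% FBS. Well GFP was summed per cell; Activity was normalised to unstimulated and stimulated DMSO wells, then concentration-response fitting.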
ATXN viability – Viability Counterscreen for Primary qHTS for Inhibitors of ATXN expression; AID 651635, 2014; S2 cells (HEK-293 line with an ATXN2-luciferase reporter) viability, CellTiter-Fluor protease fluorescence, 24 h; Potency, µM (top dose mostly 56.7 µM), hits mostly cytotoxic; hit rate 0.49% among 400,000; also: nearly all actives have a fitted effect of over 40% in size
DT40 TDP1 no CPT – qHTS for Inhibitors of human tyrosyl-DNA phosphodiesterase 1 (TDP1): qHTS in cells in absence of CPT; DT40 Tdp1-/- hTDP1 cells, no CPT, ATP luminescence, 48 h; Potency, µM (titrated, usually from 46.2 µM), usual class: inhibitors; hit rate 15% among 420,000; also: nearly all actives have a fitted effect of over 55% in size
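Cells were dispensed at 400 per well, compounds added by pin tool, plates incubated ≥48 hr at 37 °C, then CellTiter-Glo added for 30 min at room temperature before luminescence reading. Line: DT40 Tdp1-/- complemented with hTDP1; camptothecin omitted.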
Numbers stand for hits; 0 = inactive; ? = inconclusive; - = no result shown; [ ] = remark or other dose. Only some compounds are listed: those with a hit (about 17% of all), similar ones and a draw of the others. Calls follow the shape of the dose curve; as a rule, active = well fitted curve in the direction sought with a large enough effect; inconclusive = small, poorly fitted or top-dose-only effect, or another doubt; inactive = no such curve, though single readings can be large; an effect the other way counts as inactive or inconclusive.

SMILES	DT40 TDP1 CPT	ATXN2 expr inh	HepG2 tox	TGFb SMAD3 inh	ATXN viability	DT40 TDP1 no CPT
CCOC(=O)[C@H]1[C@H]2COc3ccccc3[C@@H]2N2C(=O)CNC(=O)[C@@]12C	0	0	0	0	0	0
CC(C)(C)NC(=S)NC(=O)C12CCC3CC(CC(C3)C1)C2	?	0	0	0	0	0
CC1CC(C)CN(C(=O)c2ccc(NS(=O)(=O)c3ccc4[nH]c(=O)[nH]c4c3)cc2)C1 (stereo not drawn)	0	0	0	0	0	0
OC(CNC1CCCCC1)COCCOc1ccc(Br)cc1 (stereo not drawn)	13µM	0	0	?	0	23µM
Oc1cccc(-c2sc3ccccc3c2-c2ccc(OCCN3CCCCC3)cc2)c1	18µM	?	-	-	?	12µM
CCN1CCN(C(=O)c2ccc3c(c2)N(Cc2ccc(Cl)cc2)C(=O)c2ccccc2S3(=O)=O)CC1	?	?	0	?	0	23.1µM
O=C(CNc1cccc(S(=O)(=O)N2CCCC2)c1)Nc1cccc(Br)c1	?	0	0	?	?	20.6µM
COc1cccc(/C=C/c2nc(C#N)c(NCCc3ccc(OC)c(OC)c3)o2)c1	?	?	0	?	0	0
CC1CCN(C2=NC(=O)/C(=C/c3ccccc3F)S2)CC1	0	0	0	0	0	?
COc1cc(/C=N/NC(=O)c2ccc(COc3cc(C)ccc3C(C)C)cc2)cc(OC)c1O	16µM	?	0	0	0	13µM
O=C(O)CCC(=O)c1cccc2ccccc12	0	0	0	0	0	0
Cc1ccc([N+](=O)[O-])cc1S(=O)(=O)N1CCN(C)CC1	0	0[11.3 µM]	0	0	0	0
COc1ccc(N2CCN(C(=O)c3cc(=O)c4cc(C)cc(C)c4o3)CC2)cc1	13µM	0	0	0	0	?
CCCn1c(SCC(=O)NCc2ccc(F)cc2)n[nH]c1=O	0	0[11.3 µM]	0	0	0	0
O=C(COC(=O)c1ccc([N+](=O)[O-])s1)Nc1ccccc1	?	0	0	0	?	0
CN[C@H]1C[C@H]2c3cc(-c4ccccc4)ccc3CCN2C(=O)[C@H]1[C@H](C)O	?	0	0	0	0	?
COc1cccc(N2CCN(C(=O)C3CCC(CNS(=O)(=O)c4ccc(Br)s4)CC3)CC2)c1 (stereo not drawn)	7.3µM	0	0	?	0	6.5µM
Cc1cc(C)n(CCc2nc(-c3ccc(F)cc3)cs2)n1	?	0	0	0	0	?
CC(/C=C/c1ccco1)=N/NC(=O)OC(C)(C)C	?	0	0	0	0	15µM
Cc1cc(C(=O)CCl)c(C)n1CCc1ccc(Cl)cc1	0	25µM	18µM	?	?	3.7µM
Cn1cnc2c(=O)sc3ccccc3c21	0	0	0	0	0	?
Cc1ccsc1/C=C1/SC(N2CC(C)OC(C)C2)=NC1=O (stereo not drawn)	?	0	0	0	0	20.6µM
O=C(CSc1nc2ccccc2nc1Cc1ccc(Cl)cc1)N1CCN(c2ccccc2)CC1	0	0	0	0	0	?
CCS(=O)(=O)N1CCN(c2ccccn2)CC1	0	0	0	0	0	0
CCOc1ccc(C(C(=O)NCC2CCCO2)N(Cc2cccs2)C(=O)c2snc(C(N)=O)c2N)cc1 (stereo not drawn)	23.1µM	0	0	0	0	9.2µM
COc1ccc2[nH]cc(CCNc3nc(-c4cccnc4)nc4ccccc34)c2c1	23µM	-	-	-	-	?
Cc1ccc(S(=O)(=O)N2CCCOC2CNC(=O)C(=O)NCc2ccc3c(c2)OCO3)cc1 (stereo not drawn)	0	0	0	0	0	0
COc1ccc(C)cc1NC(=O)CSc1nnc(COc2ccccc2)n1Cc1ccco1	16.4µM	0	0	0	0	20.6µM
COc1ccc(-c2noc(-c3ccc(NCC4CCCO4)c([N+](=O)[O-])c3)n2)cc1OC (stereo not drawn)	?	0	0	0	0	0
